# Data published in the supplement of paper PMC6555819.
# System: VDR:RXRa (NR concentration 270 nM, RXRa partner concentration 90 nM)
# Test: PBM binding z-score (relative to random genomic background probes); higher = stronger binding; sequences stand for … in GC…GCGATTGACAGCGTAGAATGAAGG
# Procedure: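 Protein-binding microarray (Agilent 4x180K custom design, double-stranded 60-nt probes: 5' GC cap, 34-nt variable region, 24-nt constant primer region; full probe sequence given). Purified or IVT nuclear receptor:RXRα heterodimers (3:1 NR:RXRα, mostly 270:90 nM) or homodimers were incubated for 1 h in PBS with 2% milk and no ligand, then detected with Alexa488 antibodies. Fluorescence from o1-orientation probes (~5 replicates averaged) was converted to z-scores against 500 random hg19 background probes. Variable regions are seed direct-repeat (DR0–DR5) sites, all their single-nucleotide variants and half-site ablations.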
row,Sequence,PBM binding z-score
1,CCTAGTTGGTCAGGACGTCACACACCGGATATGA,0.236
2,TAGCCTAGGTCTTGGGCCAGTATACCACGCGAAC,-0.455
3,TCTTGTAGACCAAGCAGGTTAAGAAAGCCTGAGT,0.582
4,TCGCGTAGGTTACCAATGGGGCATTCAGCTTTCT,0.236
5,CCTTACGGGTCAAGGGTATAGCACGGGTGGTACG,3.22
6,TCATATAGGTAAATGCTAGGCGAAAGTCCGATCT,0.812
7,TATACAGGGTCCAAGGCCAGAGTACGAATGTCGA,0.821
8,AGAACGAGGGCACGCTGAGTTGATTGCAGAGTAG,2.04
9,CCGACTGGGGCATAAGGTTACAATAAGCCAGCCC,0.392
10,GCTTGTAGATCAAGCTTAAGAAAGACTAAGCTAA,-0.459
11,CGTCCAAGGTCGGAGAGGTCAGTGAATGCCGAGT,6.04
12,GCTTACGGGTCAAAGGTTATAGCATGAATAGAAT,5.86
13,AGTCAAAGTACAGGACGAGGTAACGTAAAGCACG,-0.143
14,TCTGCTAGGTCAGTCGGTCAGCTAACGAGCTGCC,0.139
15,TCTAGTTGGTCCAAGGTCACACACTCGAAATGCG,3.77
16,CGAACTAGGTCATTGACAGGACAGGGAATAGTAA,2.12
17,TCTTGTAGATCAATTGAGGTTAAGAAAGTGCGCT,1.86
18,CGTCTAAGTTCAACTAAGGTAACGTAAAGCACGC,4.12
19,CGAACTAGGTCATTGCCAGGACAGTGAATAGTAA,2.42
20,AGTCAAAGTTCACTAGGTAACGTCAGATTCAGCT,3.95

row,Sequence,PBM binding z-score
1,TAACCTAGGTCATGGGCCAGTATACCACGCGAAC,2.88
2,ATCTCTAGGTATCCAAGTTCAGTGAATGCCGAAC,2.38
3,TCGAGTAGGTTACCAATGGGGCATCCAGCTTTCT,-0.0688
4,CAAACTAGGTCACCGGAATGTCAAAGTCCGCATG,3.06
5,CAAACTAGGTCACGAAAGGTAAAAGTCGAATGAC,3.25
6,CAAACTAGGTCACCGGAAGATCAAAGTCCGCATG,2.62
7,TGAATGAGGTTAGAAGATCAGGGAACGTTGCAAA,0.0983
8,AGAATGAGGTTAGACGTAGATCAGGGAAGAAAGT,0.639
9,CATACAGGGTCAGCTAGGCCATAGTAGGGACGGC,4.92
10,ATATGTAGGTTAAGGGCCATTCAGGTTGGTTCGC,1.01
11,CCTGCTAGGTCAATGGTCCGCTAAAGCAGCTCGC,0.759
12,GCGACGGGGGCATCAGCAGGTTACCATAACTTAA,3.67
13,ATCTCTAGGTAAGACTCAGTTAAGTGAAGAACGC,0.511
14,ACTTACCGGTCAACGAGGTTATAGCACGCGTATA,6.19
15,ATCTCTAGGTAAAGATAGTTGAGTGAATGCAAAT,0.375
16,CGTCCAAGGTCAGCAGGTCAGTCAAAGCGACGTG,4.02
17,CCAACTGGGCCATTCAGAGGTCATTGATCATATG,3.92
18,GATACAGGGTCAAGGCCTGAGTACGCGTATTGAT,4.48
19,ACTATTAGTTGACTTAGAGCAACCGATACGACGC,-0.14
20,GCTTACGGGTCAAAGGATATAGCATGAATAGAAT,3.16
